# Bioassay records (PubChem)
# hgDAF12 agonist – activates the H. glycines DAF-12 receptor ligand-binding domain. HEK293 GAL4-hgDAF12 UAS-luciferase reporter, agonist luminescence; normalized to butyrate control. activation, % at 6.8 µM. AID 687014. actives 1.8% (n = 370,000);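 active = activation above a cutoff set at the mean of all screened compounds plus 3 SD, cut at about 10% in these data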;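 note: 0% = DMSO wells and 100% = sodium butyrate wells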
# ssDAF-12 act – activates DAF-12 receptor from parasite S. stercoralis; HEK293 ssDAF-12/GRIP1 lit1-tk-luc reporter, luminescence; % of 3 µM dafachronic acid response; activation, % at 6.8 µM; actives 1% (n = 370,000);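 active = activation above the mean over all tested compounds plus 3 SD, cut at about 0.9% in these data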;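 note: 0% = DMSO-only wells and 100% = 3 µM delta7-dafachronic acid wells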
# DAX1 inh-1 – inhibitors of human orphan nuclear receptor DAX1 (NR0B1); P51843; HEK293 Gal4-DAX1 luciferase reporter, luminescence; inhibition, % at 6.75 µM; actives 0.99% (n = 340,000); AID 504766;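 active = inhibition above the mean over all tested compounds plus 3 SD, cut at about 4.2% in these data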;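 note: 0% = DAX1-transfected cells with DMSO and 100% = empty-vector control cells with DMSO; inhibition shows as a rise in luminescence from relieved DAX1 repression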
# Target sequence (P51843 207-470 limits assumed): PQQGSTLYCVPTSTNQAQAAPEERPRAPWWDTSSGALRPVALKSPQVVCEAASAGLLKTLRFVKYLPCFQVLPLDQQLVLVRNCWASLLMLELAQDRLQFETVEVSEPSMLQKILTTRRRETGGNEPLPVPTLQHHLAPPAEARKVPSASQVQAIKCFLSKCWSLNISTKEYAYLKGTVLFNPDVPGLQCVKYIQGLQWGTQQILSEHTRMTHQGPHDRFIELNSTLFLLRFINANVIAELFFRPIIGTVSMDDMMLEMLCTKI
# hcDAF-12 act – activates DAF-12 receptor from parasite H. contortus | actives 1.4% (n = 370,000) | HEK293 hcDAF-12 lit1-tk-luc reporter, luminescence; 0% DMSO, 100% Δ7-dafachronic acid | activation, % at 6.8 µM;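 active = activation above the mean of all tested compounds plus 3 SD, cut at about 5.5% in these data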;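 note: 100% = response to 3 µM Δ7-dafachronic acid high control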
# SMARCA2 act – SMARCA2 function activation, primary screen; MG213 cells, MMTV-luciferase reporter, dexamethasone, overnight; activation, % at 9.1 µM; actives 1% (n = 370,000); in the data active = activation above about 7.8%;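 note: 0% = vehicle wells and 100% = reference activator wells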
# DAX1 inh-2 – inhibitors of DAX1 repression of SF-1 activated StAR promoter | inhibition, % at 6.8 µM | actives 1.1% (n = 370,000) | HEK293T StAR-luciferase reporter, SF-1/DAX-1 repression relief;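 active = inhibition above the mean over all tested compounds plus 3 SD, cut at about 3.6% in these data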;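 note: 0% = DAX-1 cells with DMSO and 100% = cells lacking DAX-1 with DMSO; higher inhibition means more luminescence from relief of DAX-1 repression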
# SMARCA2 conf – SMARCA2 activation, confirmation screen | shares compounds with SMARCA2 act | MG213 cells, MMTV-luciferase with dexamethasone, luminescence, overnight; MG213 cells expressing E1A, Rb sequestered; DMSO wells 0%, reference activator 100% | activation, % at 9.1 µM | actives 30% (n = 3,500) | AID 652260;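 active = activation above its plate's cutoff, the mean activation of tested wells plus 3 SD, cut at about 7.9% in these data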
# VP16 Luc act – counter-screen for SMARCA2 activators: GAL4-VP16 luciferase reporter activation. activation, % at 9.1 µM. HEK293 GAL4-VP16 pG5luc reporter, luciferase luminescence; scaled: DMSO wells 0%, SAHA wells 100%. shares compounds with SMARCA2 act. actives 41% (n = 3,500);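 active = activation above the solvent-only control well mean plus 3 SD, averaged across control plates, cut at about 5.2% in these data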
# LXR ag – LXR-beta agonism as hcDAF-12 counter-screen. shares compounds with hcDAF-12 act. HEK293 Gal4-LXR tk-luc reporter, luminescence, 24 h; normalized: DMSO 0%, positive control 100%. activation, % at 6.8 µM. 3,400 tested, under 10 active;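 active = mean percent activation of the reporter above a cutoff set as the average over tested compounds plus their standard deviation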
# hcDAF12 ag – hcDAF-12 agonism, confirmation assay; shares compounds with hcDAF-12 act; HEK293 hcDAF-12 lit1-tk-luc reporter, luminescence; % of Δ7-dafachronic acid response; activation, % at 6.8 µM; actives 61% (n = 3,400); AID 743032;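 active = mean activation across triplicate tests above the threshold derived from the earlier primary screen, cut at about 5.5% in these data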;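 note: 0% = DMSO only wells and 100% = 3 µM Δ7-dafachronic acid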
# hgDAF12 ag – confirmation of H. glycines DAF-12 agonists; HEK293 GAL4-hgDAF12 luciferase reporter, agonist mode; percent of butyrate response; AID 743050; activation, % at 6.8 µM; actives 80% (n = 3,300); shares compounds with hgDAF12 agonist;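 active = mean activation over triplicate wells above the hit cutoff derived from the earlier primary screen, cut at about 11% in these data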;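 note: 0% = DMSO low control and 100% = 2 mM sodium butyrate high control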
# LXR ag 2 – LXR-beta agonism as DAF-12 counter-screen | shares compounds with hgDAF12 agonist | HEK293 Gal4-LXR luciferase reporter, 24 h | activation, % at 6.8 µM | 3,300 tested, under 10 active | AID 743051;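 active = mean activation of the triplicate above a set limit carried over from the primary screen, none filed active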
# * hit, by the source's call; . = not tested or not shown. Sampled rows, rich in hits. Any-hit rate of the full collection: about 4.8%.
SMILES,hgDAF12 agonist,ssDAF-12 act,DAX1 inh-1,hcDAF-12 act,SMARCA2 act,DAX1 inh-2,SMARCA2 conf,VP16 Luc act,hgDAF12 ag,LXR ag 2,others
Cc1ccc(F)cc1NC(=O)/C=C/c1ccc(S(=O)(=O)N2CCOCC2)cc1,-1,-1,-1,0,-2,-1,.,.,.,.,
CCN(CC)c1ccc(/C=N/NC(=O)c2ccoc2C)cc1,17*,0,1,5,11*,2,5,11*,19*,1,
CCOC(=O)c1nc(Nc2ccc(C)cc2)c2ccccc2n1,1,-2,-2,-4,1,-1,.,.,.,.,
O=C(Nc1ccc2ccccc2c1)c1cccc(F)c1,14*,0,4,8.9*,9.4*,3,3,11*,16*,1,LXR ag=1;hcDAF12 ag=7.3*
COc1cc(/C=N/N=C(/N)c2nonc2N)cc(Br)c1OCc1ccccc1C,4,-1,1,-3,-3,-1,.,.,.,.,
N#Cc1c(NC(=O)CSc2ncn[nH]2)sc2c1CCCC2,-13,-3,-3,-7,-8,-3,.,.,.,.,
CCN(/C=N/c1sc2c(c1C#N)CCCCC2)CC,14*,-1,3,6.1*,8.0*,3,8.7*,7.7*,13*,1,
COc1cccc(Nc2nc(-c3cccnc3)cs2)c1,14*,1.7*,4.4*,13*,11*,2,13*,6.6*,17*,1,LXR ag=1;hcDAF12 ag=8.2*
O=C(NCCc1c[nH]c2ccccc12)c1ccc2c(c1)OCO2,15*,1.3*,2,11*,9.7*,2,13*,8.1*,18*,1,LXR ag=1;hcDAF12 ag=9.8*
Fc1cccc(/C=N/Nc2ccccn2)c1,2,0,2,2,5,2,.,.,.,.,
CC(C)c1ccc(CN2CCC2(C)C(=O)Nc2cnc3ccccc3c2)cc1 (stereo not given),0,-1,.,-2,-7,-2,.,.,.,.,
NC(=O)c1cccnc1Nc1cccc([N+](=O)[O-])c1,14*,0,4.3*,3,13*,3,7.8*,8.6*,9,0,
O=C(NN/C(=N/S(=O)(=O)c1ccc(Cl)cc1)c1ccccc1)c1cccc(Cl)c1,16*,1.2*,1,8.8*,10.0*,2,10*,12*,18*,1,LXR ag=1;hcDAF12 ag=7.6*
COc1cnc(-c2ccccn2)[nH]c1=O,-1,-1,0,-1,-4,1,.,.,.,.,
c1coc(CNc2nc3ccccc3s2)c1,16*,1.9*,6.5*,8.8*,9.7*,2,15*,12*,17*,1,
Cc1ccc2c(c1)C(=NC1CCCCC1)c1cc3ccccc3nc1-2,20*,2.4*,1,15*,11*,4.2*,11*,7.6*,18*,1,
COc1cccc(C(=O)NCCSc2ccc(F)cc2)c1,14*,0,0,3,16*,3,12*,10.0*,12*,0,
Cn1c2ccccc2c2cc(C(=O)NNS(=O)(=O)c3ccc(F)cc3)sc21,1,0,-1,2,-4,0,.,.,.,.,
COc1ccc(OCc2nnc(SC(C)C(=O)Nc3ccc(N4CCOCC4)cc3)n2C)cc1 (stereo not given),1,-1,0,-2,0,0,.,.,.,.,
COc1ccc(C(=O)NC(C(=O)NCC2(N3CCCCC3)CCCCC2)C(C)C)cc1 (stereo not given),0,-1,2,1,1,0,.,.,.,.,
Cc1ccc2c(c1)N(CCCC(=O)NCc1ccc3c(c1)OCO3)C(=O)CO2,3,-1,-1,0,1,0,.,.,.,.,
CCC(N=c1cc(-c2ccc(OC)cc2)oc2ccc(C)cc12)C(=O)O (stereo not given),14*,0,0,4,17*,3.9*,11*,8.8*,13*,0,
COC(=O)c1cccc(NC(=O)CCc2ccccc2)c1,3,1,0,1,3,0,.,.,.,.,
O=C(CCc1ccccc1)NC(c1cccs1)c1cc(Cl)c2cccnc2c1O (stereo not given),-7,-1,-1,0,-3,-1,.,.,.,.,
O=C(Nc1nnc(-c2ccccc2)s1)c1ccccc1O,4,-1,3,1,4,1,.,.,.,.,
SMILES,hgDAF12 agonist,ssDAF-12 act,DAX1 inh-1,hcDAF-12 act,SMARCA2 act,DAX1 inh-2,SMARCA2 conf,VP16 Luc act,hgDAF12 ag,LXR ag 2,others
O=C1c2cccc3c([N+](=O)[O-])ccc(c23)C(=O)N1c1ccc(Cl)cn1,2,-2,-1,-2,0,0,.,.,.,.,
Cc1ccc2cc(NC(=O)c3cccc(F)c3)ccc2n1,15*,0,3,8.2*,8.1*,3,19*,5,20*,1,LXR ag=1;hcDAF12 ag=4
COc1ccc(-c2ccc(C(=O)C3CC3)cc2)cc1,15*,0,2,3,10*,2,8.2*,15*,20*,1,
CCOc1ccc2nc(NC(=O)COC)sc2c1,14*,1,0,2,8.0*,4.5*,15*,13*,16*,1,
COCC1CCN(Cc2nc(-c3cccs3)no2)C1 (stereo not given),22*,1,.,3,13*,4,2,6.0*,10,0,
Nc1nnc(-c2ccc(Cl)cc2Cl)s1,15*,-1,1,2,12*,1,6,8.2*,10,0,
O=c1cc(-c2ccccc2Cl)oc2c(NS(=O)(=O)c3cccc4nsnc34)ccc(O)c12,-1,-1,1,-1,0,0,.,.,.,.,
